# USP8 inh = inhibitors of human USP8 deubiquitinase; Ubiquitin carboxyl-terminal hydrolase 8 (Homo sapiens), P40818; inhibition, % at 20 µM; purified USP8, Ub-rhodamine cleavage fluorescence, 30 min; hit rate 4.2% among 47,000
# USP28 block = inhibitors of human USP28 deubiquitinase; hit rate 3% among 47,000; Ubiquitin carboxyl-terminal hydrolase 28 (Homo sapiens), Q96RU2; purified USP28, Ub-rhodamine cleavage fluorescence, 30 min; inhibition, % at 25 µM; AID 1645857, 2021
# USP10 block = inhibitors of human USP10 deubiquitinase; hit rate 1.1% among 47,000; purified USP10, Ub-rhodamine fluorescence, 60 min; AID 1645856, 2021; Ubiquitin carboxyl-terminal hydrolase 10 (Homo sapiens), Q14694; inhibition, % at 20 µM
# USP17 inh = inhibitors of human USP17 deubiquitinase; Ubiquitin carboxyl-terminal hydrolase 17-like protein 5 (Homo sapiens), A8MUK1; purified USP17, Ub-rhodamine cleavage fluorescence, 3 h; inhibition, % at 50 µM; hit rate 6.5% among 47,000; AID 1645855, 2021
# USP30 block = inhibitors of human USP30 deubiquitinase | Ubiquitin carboxyl-terminal hydrolase 30 (Homo sapiens), Q70CQ3 | purified USP30, Ub-rhodamine cleavage fluorescence | hit rate 5.3% among 47,000 | inhibition, % at 25 µM | AID 1645860, 2021
# * hit, by the source's call; i = inactive; nt = not tested or not shown. Hits are enriched below; roughly 14% of the tested compounds scored in any of these assays. Rule as the data show it: active = inhibition above about 30%; inactive = the rest.
SMILES,USP8 inh,USP28 block,USP10 block,USP17 inh,USP30 block
COc1ccc(NC(=O)c2c(NC(=O)Cc3ccccc3)sc3c2CCC(C)C3)cc1 (centres undefined),-17,2,-1,-4,-34
O=C(CC1Nc2ccccc2OC1=O)Nc1cccc(F)c1 (centres undefined),28,-14,-5,24,-86
Fc1ccc(-c2noc(-c3nnc(NCc4cccnc4)c4ccccc34)n2)cc1,0,-8,1,75*,-3
COc1ccc(C)cc1NC(=O)c1cc(-c2ccc(Cl)cc2)nc2ccccc12,-7,-10,-3,-3,-13
O=C(Nc1ccccc1Cl)c1ccc(N2CCOCC2)nn1,1,nt,-3,6,nt
CCCn1c2ccccc2n2cc(-c3ccc(-c4ccccc4)cc3)nc12,81*,17,-5,34*,2
Cn1c(N2CCCCCC2)nc2c1c(=O)n(Cc1ccc(Cl)cc1)c(=O)n2C,-11,11,2,2,39*
COc1ccc(-n2nnc(C(=O)Nc3ccccc3F)c2C)cc1,16,12,3,10,25
Cc1cc(=O)n(CC(=O)NCc2ccc(F)cc2)c(-c2ccccc2)n1,0,5,1,4,39*
COc1cc(N2CC[C@@H]3[C@@H]2CCN3c2cccc(C)n2)ncn1,-113,-43,-6,-78,-176
CCCCOc1cccc(C(=O)Nc2ccc(OCC)c3ncccc23)c1,83*,18,-7,47*,1
c1ccc2c(c1)ccc1nnc(-c3ccc4c(c3)OCO4)n12,-235,61*,0,37*,58*
O=C(Cc1cc(-c2ccccc2)on1)NCc1ccc(Cl)cc1,36*,1,12,4,16
Cc1[nH]c(C)c(S(=O)(=O)N2CCC(C(=O)N3CCCCC3)CC2)c1C(=O)N1CCCCC1,-33,-3,-1,nt,-2
CCN1CCc2c(sc(NC(=O)CSc3ccccc3)c2C(N)=O)C1,-6,-14,-11,-17,-35
CCCc1cc(C2CCCN2S(=O)(=O)c2ccc3c(c2)OCCN3C(C)=O)no1 (centres undefined),-10,49*,-1,-6,0
Cc1ccc(CNC(=O)c2cc(=O)nc3sc(N4CCCCCC4)nn23)cc1,14,17,0,4,31*
Cc1cc(NC(=O)CSc2nnc(CNC(=O)COc3ccc(Cl)cc3)o2)no1,19,0,3,4,-1
O=C(O)c1cn2c3c(cccc3c1=O)CCC2,29,3,1,5,3
CSc1nnc(-c2csc(-c3cccc(C(F)(F)F)c3)n2)n1C,13,78*,-4,68*,94*
CCCOC(=O)c1cc(NC(=O)c2ccc(OCC)c(Cl)c2)ccc1N1CCOCC1,2,49*,6,-10,19
COC(=O)CSc1nc2ccccc2c(=N)n1-c1ccc(Cl)cc1,8,19,12,23,26
O=C1CC(C(=O)Nc2ccc3c(c2)OCO3)n2ncc(-c3ccccc3)c2N1 (centres undefined),38*,10,3,14,0
COc1ccc(CNC(=O)C(C)c2c(C)n[nH]c2C)c(OC)c1 (centres undefined),0,-10,3,-3,-19
Cc1ccc(-c2noc(-c3nnc(SCC(=O)NC4CCCC4)n3C)n2)cc1,12,10,2,53*,29
SMILES,USP8 inh,USP28 block,USP10 block,USP17 inh,USP30 block
CCN1C(=O)[C@H]2CN(c3ncccn3)C[C@H]2C12CCN(S(=O)(=O)CC(C)C)CC2,-7,-8,0,-5,-3
Cc1ccc2c(c1)c(=O)c(C(=O)c1ccccc1)cn2CC(=O)Nc1ccc2c(c1)OCCO2,30,-5,26,62*,-5
CN1CCC(Nc2nnc(-c3nnc(C4CC4)o3)c3ccccc23)CC1,3,7,2,6,13
CCCc1cc(=O)n2[nH]c(COc3ccccc3)c(-c3ccccc3)c2n1,-142,40*,55*,40*,55*
O=C1C(=O)N(c2nc3ccc(F)cc3s2)C(c2ccc(F)cc2)/C1=C(\O)c1ccc(F)cc1 (centres undefined),-40,1,61*,-80,-110
Cc1ccc(NC(=O)Cc2nc(-c3ccccn3)n[nH]2)cc1C,-364,1,-9,-29,-12
CCCCc1nc2sc3c(SCC(=O)Nc4ccc(C)cc4)ncnc3c2c2c1CCC2,7,6,-3,0,-3
O=C(Cn1ncc2c1-c1ccccc1OC2)Nc1ccc(F)c(Cl)c1,-4,13,7,-5,35*
O=C(NCc1ccc2c(c1)OCO2)c1cc2occc2c(Nc2ccc(F)cc2)n1,-19,-5,0,25,1
COc1cccc(OC)c1C(=O)Nc1ccccc1NC(=O)c1c(OC)cccc1OC,-39,-15,-1,-17,-7
NCc1ccc([C@@H]2CN(C(=O)c3ccc4ncccc4c3)C[C@H]2c2ccn[nH]2)cc1,-12,nt,-2,68*,nt
COC(=O)C1CN(C(=O)COc2ccc([N+](=O)[O-])cc2)c2ccccc2O1 (centres undefined),-128,-13,2,-44,-1
CC(CNC(=O)Cn1c(=O)c2cccn2c2ccccc21)c1ccccc1 (centres undefined),27,14,10,17,32*
COc1ccc(NC(=O)C2[C@@H]3C(=O)N(C4CCCCC4)C(=O)[C@@H]3[C@H]3c4ccccc4C=CN23)cc1 (some centres undefined),78*,13,-16,60*,-60
CCOc1ccc(S(=O)(=O)N(CC(=O)NC2CCCCCC2)c2ccccc2)cc1,-137,6,11,2,26
O=C(c1cccnc1)N1CCC2(CC1)CC(Oc1cccnc1)C2,-153,-16,0,nt,-15
COc1ccc(S(=O)(=O)N2CCC[C@@H](Cn3nnc(-c4ccncc4)n3)C2)cc1,-3,5,-3,4,10
C[C@@H]1CO[C@@H]2C3=C(C(=O)C=CC3=O)[C@H]3OC(=O)[C@@H]4CCC5[C@@H]1CCC52C34 (some centres undefined),34*,62*,34*,80*,59*
COc1ccc(C(=O)Cn2nc(-c3ccco3)c(-c3cc(C)no3)cc2=O)cc1,24,25,3,47*,-5
COc1cccc(Cn2cc(S(=O)(=O)N3CCCC3)ccc2=O)c1,-6,-4,0,-13,-11
COc1ccc(-n2ccn3c(CCC(=O)NCc4ccccc4)nnc3c2=O)cc1,19,-3,2,0,8
CN1Cc2ccccc2CN2CCN(S(=O)(=O)c3ccc(C(F)(F)F)cc3)CC2C1 (centres undefined),-153,2,-7,-33,5
COCCCNC(=O)c1ccc(Cn2c(=O)c3ccccc3n(CC(=O)Nc3ccc4c(c3)OCCO4)c2=O)cc1,32*,-4,29,-1,-4
